Here are results for 27 compounds from PubChem BioAssay.

Several values for one entry are separate records, joined by “and”; a condition that tells them apart may be missing. Equal entries are not always repeated. Results filed as inconclusive are left out. Activity calls are given as the source filed them. Unless noted, no rule for the calls is given here.

The nature of test [1]: modulation of C. elegans fzo-1 (AID 1259413).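 Also: fzo-1 mutant C. elegans worms in liquid wells.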 The following applies: C. elegans fzo-1 modulator screen, mean read-out; stronger effect = higher value.
The nature of test [2]: growth inhibition of DIPG glioma cells, dose response, cell-based, SU-DIPG-XVII, MIPE5.0, CellTiter-Glo, qHTS (AID 1347060; cut-off not given, nearly all actives have AC50 up to about 26 µM;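 as to AC50: cells exposed to compound for 48 hours before viability readout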). The settings on record: SU-DIPG-XVII viability, CellTiter-Glo ATP luminescence. On the technique in general: In ATP-based viability assays light output follows the ATP content of the culture.
Test [3] in a line: growth inhibition of DIPG glioma cells, dose response, cell-based, SU-DIPG-XIII, MIPE4.0, CellTiter-Glo, qHTS (AID 1347061; cut-off not given, nearly all actives have AC50 up to about 37 µM;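 also: cells exposed to compound for 48 hours before readout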). The settings on record: SU-DIPG-XIII viability, CellTiter-Glo ATP luminescence.
Test [4] in a line: growth inhibition of DIPG glioma cells, dose response, cell-based, JHH-DIPG-1, MIPE4.0, CellTiter-Glo, qHTS (AID 1347062; cut-off not given, nearly all actives have AC50 up to about 27 µM;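 as to AC50: cells exposed to compound for two days before readout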). The following applies: JHH-DIPG-1 viability, CellTiter-Glo ATP luminescence.
Test [5] in a line: growth inhibition of DIPG glioma cells, dose response, cell-based, SU-DIPG-XIII, MIPE5.0, CellTiter-Glo, qHTS (AID 1347064; cut-off not given, nearly all actives have AC50 up to about 23 µM;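 as to AC50: cells exposed to compound for 48 hours before the viability read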). The following applies: SU-DIPG-XIII viability, CellTiter-Glo ATP luminescence.
Test [6] deals with Aerobactin synthetase IucA (Klebsiella pneumoniae). Description: IucA aerobactin synthetase inhibitors, biochemical, Tocris library, absorbance (AID 1345561).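 Also: 100% = enzyme without compound and 0% = no enzyme.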 The following applies: purified IucA enzyme assay, absorbance (OD) read-out; stronger effect = lower value;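 tested at 8 µM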.
Test [7] in a line: growth inhibition of DIPG glioma cells, dose response, cell-based, SU-DIPG-IV, MIPE4.0, CellTiter-Glo, qHTS (AID 1347063; cut-off not given, nearly all actives have AC50 up to about 30 µM;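 also: compound exposure lasted 48 hours before the viability readout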). The settings on record: SU-DIPG-IV viability, CellTiter-Glo ATP luminescence.
Test [8] is described as follows: differential killing of epithelial or mesenchymal cells, primary screen, imaging, PC-3E GFP, TEM4-18 mCherry, co-culture (AID 1345086;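 active = compounds killing one labelled cell type while sparing the other, by normalised counts and ratio limits, not self-fluorescent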;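 as to all read-outs here: cells exposed to compound for 72 h before imaging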;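 as to red/green cell ratio (normalised): normalised mesenchymal count divided by normalised epithelial count so high means epithelial killing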). The settings on record: imaging cell counts, at 1 µM; for red/green cell ratio (normalised): actives lie on both sides, counts scaled to control wells, 1 = unselective.
Where [9] appears, read: measured here: epithelial PC-3E GFP cell survival.
Where [10] appears, read: measured here: mesenchymal TEM4-18 mCherry cell survival.

In the case of `CN(C)CC/C=C1/c2ccccc2COc2ccc(CC(=O)O)cc21`, in test [1], the mean signal was 251 (inactive). The result in test [2], in test [3], in test [4] and in test [5] was inactive.

The term remaining activity denotes the signal under treatment as a percentage of the control signal. Consider `CN(CCCN1c2ccccc2CCc2ccccc21)CC(=O)c1ccc(Cl)cc1`, for which the mean signal in test [1] was 194 (inactive). Moreover, the remaining activity in test [6] was 113% (inactive).

`CN1[C@@H]2CC[C@H]1CC(OC(=O)c1c[nH]c3ccccc13)C2` (some centres undefined): in test [1], the mean signal is 271 (inactive). Moreover, in test [6], the remaining activity is 107% (inactive). Besides, the outcome in test [4] and in test [7] was inactive.

On to `NC1CCN(c2cccc(Cl)n2)CC1`, for which the mean signal in test [1] is 216 (inactive). The remaining activity in test [6] was 113% (inactive).

With `CN(CCOc1ccc(NS(C)(=O)=O)cc1)CCc1ccc(NS(C)(=O)=O)cc1`, the mean signal in test [1] is 278 (inactive). Moreover, the compound was called inactive in test [2], in test [3], in test [4] and in test [7].

Turning to `CC(C)c1nc(CN(C)C(=O)N[C@H](C(=O)N[C@@H](Cc2ccccc2)C[C@H](O)[C@H](Cc2ccccc2)NC(=O)OCc2cncs2)C(C)C)cs1`, the mean signal in test [1] was 246 (inactive). Further, the red/green cell ratio (normalised) in test [8] is 1.06 (inactive). Further, the normalised cell number worked out at 1.14 in test [8] (setting [9]) and 1.21 in test [8] (setting [10]). Also, the outcome in test [3] and in test [4] was inactive.

Turning to `O=C1N(c2ccccc2)c2ccccc2C1(Cc1ccncc1)Cc1ccncc1`, the mean signal in test [1] was 247 (inactive). The remaining activity in test [6] was 110% (inactive). In addition, the call in test [2], in test [3], in test [4], in test [7] and in test [5] was inactive.

Take `NS(=O)(=O)Cc1noc2ccccc12`: the mean signal in test [1] is 260 (inactive). In test [6], the remaining activity is 96.2% (inactive).

With `CN(C/C=C/C#CC(C)(C)C)Cc1cccc2ccccc12`, in test [1], the mean signal is 221 (inactive). Moreover, the red/green cell ratio (normalised) in test [8] is 1.03 (inactive). Besides, the results for the normalised cell number in test [8] (setting [9]) and in test [8] (setting [10]) were 1.32 and 1.37, respectively. In addition, the compound was classed as inactive in test [3] and in test [4].

As for `Brc1c(NC2=NCCN2)ccc2nccnc12`, the mean signal in test [1] was 249 (inactive). The remaining activity in test [6] is 80.2% (inactive) and 100% (inactive).

Turning to `C[C@@H]1CN(CCCn2c3ccccc3c3ccccc32)C[C@H](C)N1`, the mean signal in test [1] was 203 (inactive). Besides, in test [6], the remaining activity is 123% (inactive).

In general, AC50 refers to the concentration giving half of the maximal activity seen. Take `CN1CCN(CCCN2c3ccccc3Sc3ccc(Cl)cc32)CC1`: the mean signal in test [1] was 253 (inactive). Further, the red/green cell ratio (normalised) in test [8] is 1.2 (inactive). Moreover, the normalised cell number in test [8] (setting [9]) was 0.97; in test [8] (setting [10]), 1.16. For the same compound, the half-maximal activity concentration (AC50) in test [3] is 0.0105 µM (active); in test [4], 7.43 µM (active); in test [7] it was 10.5 µM (active).

As for `Cc1ccnc2c1NC(=O)c1cccnc1N2C1CC1`, the mean signal in test [1] is 208 (inactive). Moreover, the red/green cell ratio (normalised) in test [8] was 0.79 (inactive). Further, the normalised cell number was determined as 1.34 in test [8] (setting [9]) and 1.05 in test [8] (setting [10]). Further, the AC50 in test [7] was 16.6 µM (active).

For `O=C1CCc2ccc(OCCCCN3CCN(c4cccc(Cl)c4Cl)CC3)cc2N1`, the mean signal in test [1] was 231 (inactive). For the same compound, the red/green cell ratio (normalised) in test [8] was 0.72 (inactive). For the same compound, the figures for the normalised cell number in test [8] (setting [9]) and in test [8] (setting [10]) were 1.31 and 0.94, respectively. The compound was called inactive in test [3] and in test [4].

For `CNCCCCOc1ccccc1Cc1ccccc1`, the mean signal in test [1] was 234 (inactive). For the same compound, the remaining activity in test [6] is 120% (inactive).

As to `Cc1nc2n(c(=O)c1CCN1CCC(c3noc4cc(F)ccc34)CC1)CCCC2`, in test [1], the mean signal is 241 (inactive). In addition, in test [8], the red/green cell ratio (normalised) was 0.98 (inactive). Besides, the normalised cell number in test [8] (setting [9]) was found to be 1.02; in test [8] (setting [10]), 1. Further, the compound was classed as inactive in test [3] and in test [7].

Regarding `Cn1c(NCCN(CCO)CCCc2ccc([N+](=O)[O-])cc2)cc(=O)n(C)c1=O`, the mean signal in test [1] is 242 (inactive). For the same compound, the compound was classed as inactive in test [2] and in test [5]. For the same compound, in test [7], the AC50 is 20.9 µM (active).

Take `Cc1nc2ccc(CN(C)c3ccc(C(=O)N[C@@H](CCC(=O)O)C(=O)O)s3)cc2c(=O)[nH]1`: in test [1], the mean signal is 269 (inactive). Moreover, the result in test [2], in test [4] and in test [5] was inactive.

Turning to `COc1cccc2c1C(=O)c1c(O)c3c(c(O)c1C2=O)C[C@@](O)(C(=O)CO)C[C@@H]3O[C@H]1C[C@H](N)[C@H](O)[C@H](C)O1`, in test [1], the mean signal is 234 (inactive). The remaining activity in test [6] was 110% (inactive). The AC50 in test [2] is 0.235 µM (active); in test [4], 0.332 µM (active); in test [7], 0.418 µM (active); in test [5], 0.934 µM (active).

For the compound `O=C(c1ccc(F)cc1)C1CCN(CCn2c(=S)[nH]c3ccccc3c2=O)CC1`, in test [1], the mean signal was 246 (inactive). For the same compound, the remaining activity in test [6] was 106% (inactive).

Turning to `CCN1CCC[C@H]1CNC(=O)c1cc(S(N)(=O)=O)ccc1OC`, in test [1], the mean signal was 274 (inactive). The remaining activity in test [6] is 123% (inactive).

On to `Cc1ncc([N+](=O)[O-])n1CCO`, for which the mean signal in test [1] is 239 (inactive). Besides, in test [8], the red/green cell ratio (normalised) is 1.23 (inactive). Also, the normalised cell number in test [8] (setting [9]) amounted to 0.93; in test [8] (setting [10]) it was 1.13. For the same compound, the result in test [3], in test [4] and in test [7] was inactive.

Turning to `CN(C)CCCSc1ccccc1NC(=O)/C=C/c1ccccc1`, the mean signal in test [1] was 241 (inactive). Also, the remaining activity in test [6] was 115% (inactive).

For `Nc1nc(F)nc2c1ncn2[C@@H]1O[C@H](CO)[C@@H](O)[C@@H]1O`, the mean signal in test [1] is 243 (inactive). Also, the remaining activity in test [6] is 101% (inactive). Moreover, the AC50 in test [2] was 10.5 µM (active).

For the compound `Cc1ccsc1C(=CCCN1CCC[C@@H](C(=O)O)C1)c1sccc1C`, the mean signal in test [1] is 213 (inactive). In addition, the compound was classed as inactive in test [2] and in test [5].

Turning to `Cc1cn([C@H]2C=C[C@@H](CO)O2)c(=O)[nH]c1=O`, the mean signal in test [1] was 233 (inactive). Further, the red/green cell ratio (normalised) in test [8] is 0.8 (inactive). Further, the results for the normalised cell number in test [8] (setting [9]) and in test [8] (setting [10]) were 1.35 and 1.09, respectively. Besides, the outcome in test [3], in test [4] and in test [7] was inactive.

For `Nc1ccn([C@H]2CC[C@@H](CO)O2)c(=O)n1`, the mean signal in test [1] was 305 (inactive). Also, the red/green cell ratio (normalised) in test [8] is 0.76 (inactive). Moreover, the normalised cell number was 1.16 in test [8] (setting [9]) and 0.88 in test [8] (setting [10]). Moreover, in test [7], the compound was classed as inactive.
